# Measured values as given in PubChem BioAssay (EPA / NIEHS).
# Results filed as inconclusive are left out. The source made the active and inactive calls. How the source made its calls: active means hit-call score of the fitted dose curve at least 0.9, where 1 is the maximum; inconclusive means response in the unintended direction; inactive means score below 0.9.
# Tests used:
# [1] = target: chimpanzee Androgen Receptor (AR), AR (gene 747460) (UniProt O97775); assay: NVS_NR_cAR: NovaScreen (NVS) Nuclear Receptor Binding Assay for chimpanzee Androgen Receptor (AR) (AID 2283346);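 further: radioligand displacement from AR measured by scintillation counting in a cell-free assay; a loss of bound radioligand signal versus DMSO counts as binding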
# Procedure, shortened: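 Radioligand binding to chimpanzee AR expressed in Sf9/Sf21 cells, cell-free, measured 72 h after dosing by lysate-based scintillation counting. Loss of signal vs DMSO; initial duplicate screen at 25 uM, actives retested in concentration series.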
# [2] = target: Estrogen receptor (Homo sapiens) (UniProt P03372); assay: NVS_NR_hER: NovaScreen (NVS) Nuclear Receptor Binding Assay for human Estrogen Receptor (ER) (AID 2283348)
# Procedure, shortened: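 MCF7-derived receptor extract, radiolabelled ligand, competitive displacement. Read: scintillation counts at 18 h. DMSO = negative control/baseline. Primary 25 uM duplicate; follow-up concentration–response.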
# [3] = target: Estrogen receptor (Homo sapiens) (UniProt P03372); assay: OT_ER_ERaERa_1440: Odyssey Thera (OT) 24-hour HEK293T Protein-Complementation Assay for Estrogen Receptor-alpha/-alpha Homodimer (AID 2283349);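 further: hits raise fluorescence above DMSO for agonists and antagonists alike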
# Procedure, shortened: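 Cells (HEK293T) carrying the fragment-tagged ERα LBD (aa 310-547) pair are treated with chemical for 24 hours. Nuclear and/or cytoplasmic fluorescence is then quantified on a laser scanning cytometer. Activity is scored as signal gain against DMSO.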
# [4] = target: Estrogen receptor (Homo sapiens) (UniProt P03372); assay: OT_ER_ERaERa_0480: Odyssey Thera (OT) 8-hour HEK293T Protein-Complementation Assay for Estrogen Receptor-alpha/-alpha Homodimer (AID 2283351);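 further: rise in fluorescence from reassembled reporter fragments on ERα LBD homodimer in nucleus or whole cell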
# Procedure, shortened: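 HEK293T cells stably expressing a PCA pair of ER alpha LBD (residues 310-547) were dosed for 8 hours. The gain in fluorescence intensity, nuclear for agonists and whole-cell for antagonists, was measured by laser scanning cytometry against DMSO vehicle.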
# [5] = target: Estrogen receptor (Homo sapiens) + Estrogen receptor beta (Homo sapiens) (UniProt P03372+Q92731); assay: OT_ER_ERaERb_0480: Odyssey Thera (OT) 8-hour HEK293T Protein-Complementation Assay for Estrogen Receptor-alpha/-beta Heterodimer (AID 2283352)
# Procedure, shortened: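 HEK293T cells expressing ER-alpha/ER-beta LBD fusions to complementary reporter fragments were dosed with compound for 8 hours. Heterodimer formation was read as increased nuclear (agonist) or nuclear plus cytoplasmic (antagonist) mean fluorescence intensity versus DMSO vehicle.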
# [6] = target: Androgen Receptor/SRC-1 Co-activator, AR (gene 367) (UniProt P10275); assay: OT_AR_ARSRC1_0960: Odyssey Thera (OT) 16-hour HEK293T Protein-Complementation Assay for Androgen Receptor/SRC-1 Co-activator (AID 2283353);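 further: actives raise the signal above DMSO so potency reflects increased AR and SRC-1 complex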
# Procedure, shortened: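 Endpoint is gain-of-signal N/C fluorescence ratio in the 488 nm channel versus DMSO, from at least 400 cells per image, measured 16 h post-dosing. Cells: HEK293T stably carrying split-Venus AR/SRC-1 complementation constructs.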
# chimpanzee Androgen Receptor (AR), AR (gene 747460), sequence (O97775 whole entry, looked up): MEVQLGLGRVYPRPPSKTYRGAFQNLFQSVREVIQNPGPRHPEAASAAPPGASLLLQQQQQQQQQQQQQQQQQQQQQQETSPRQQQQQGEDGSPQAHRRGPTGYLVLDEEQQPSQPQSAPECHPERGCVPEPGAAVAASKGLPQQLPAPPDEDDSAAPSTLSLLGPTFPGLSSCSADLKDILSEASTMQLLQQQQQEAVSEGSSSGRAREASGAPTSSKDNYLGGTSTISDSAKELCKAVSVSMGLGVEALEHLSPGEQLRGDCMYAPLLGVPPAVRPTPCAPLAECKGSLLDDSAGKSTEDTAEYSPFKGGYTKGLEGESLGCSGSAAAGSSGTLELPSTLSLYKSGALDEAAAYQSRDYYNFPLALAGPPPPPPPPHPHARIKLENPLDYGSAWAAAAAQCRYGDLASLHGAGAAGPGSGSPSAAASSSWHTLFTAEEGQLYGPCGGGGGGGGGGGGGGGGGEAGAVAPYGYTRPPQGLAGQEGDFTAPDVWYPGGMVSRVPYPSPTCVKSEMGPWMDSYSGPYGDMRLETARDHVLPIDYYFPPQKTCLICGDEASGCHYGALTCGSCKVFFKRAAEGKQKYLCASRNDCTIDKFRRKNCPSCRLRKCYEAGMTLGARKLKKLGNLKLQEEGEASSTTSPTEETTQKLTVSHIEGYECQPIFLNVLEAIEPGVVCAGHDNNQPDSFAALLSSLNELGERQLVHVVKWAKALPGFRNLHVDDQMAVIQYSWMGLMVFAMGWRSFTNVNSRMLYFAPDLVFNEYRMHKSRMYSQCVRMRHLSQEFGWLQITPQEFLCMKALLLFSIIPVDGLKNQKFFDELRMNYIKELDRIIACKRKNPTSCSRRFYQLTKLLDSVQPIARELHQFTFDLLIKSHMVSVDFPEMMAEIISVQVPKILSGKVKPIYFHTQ
# Androgen Receptor/SRC-1 Co-activator, AR (gene 367), sequence (P10275 whole entry, looked up): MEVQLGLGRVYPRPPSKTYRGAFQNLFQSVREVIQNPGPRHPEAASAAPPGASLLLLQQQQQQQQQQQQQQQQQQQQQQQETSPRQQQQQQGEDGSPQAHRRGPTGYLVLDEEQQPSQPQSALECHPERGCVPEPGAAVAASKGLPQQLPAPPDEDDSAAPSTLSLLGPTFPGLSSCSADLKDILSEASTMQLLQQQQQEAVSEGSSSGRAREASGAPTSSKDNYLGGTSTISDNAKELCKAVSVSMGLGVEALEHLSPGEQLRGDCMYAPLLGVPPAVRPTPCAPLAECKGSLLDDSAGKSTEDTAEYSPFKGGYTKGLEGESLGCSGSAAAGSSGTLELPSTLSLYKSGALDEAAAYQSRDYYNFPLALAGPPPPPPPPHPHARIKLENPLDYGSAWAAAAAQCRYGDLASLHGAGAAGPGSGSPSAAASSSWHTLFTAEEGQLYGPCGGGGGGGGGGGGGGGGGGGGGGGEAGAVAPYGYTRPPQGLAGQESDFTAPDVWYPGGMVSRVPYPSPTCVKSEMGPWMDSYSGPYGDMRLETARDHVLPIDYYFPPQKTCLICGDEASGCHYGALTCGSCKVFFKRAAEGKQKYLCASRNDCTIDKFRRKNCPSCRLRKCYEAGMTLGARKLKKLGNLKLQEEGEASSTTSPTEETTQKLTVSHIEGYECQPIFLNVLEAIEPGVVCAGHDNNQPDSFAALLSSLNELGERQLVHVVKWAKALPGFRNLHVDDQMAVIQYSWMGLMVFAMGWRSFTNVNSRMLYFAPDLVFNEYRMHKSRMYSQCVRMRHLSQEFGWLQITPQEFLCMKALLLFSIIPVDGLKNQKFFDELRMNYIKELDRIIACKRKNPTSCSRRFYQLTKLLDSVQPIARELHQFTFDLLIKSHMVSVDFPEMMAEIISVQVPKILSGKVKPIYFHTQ
# Estrogen receptor (Homo sapiens), sequence (P03372 whole entry, looked up, the tested form may be a part): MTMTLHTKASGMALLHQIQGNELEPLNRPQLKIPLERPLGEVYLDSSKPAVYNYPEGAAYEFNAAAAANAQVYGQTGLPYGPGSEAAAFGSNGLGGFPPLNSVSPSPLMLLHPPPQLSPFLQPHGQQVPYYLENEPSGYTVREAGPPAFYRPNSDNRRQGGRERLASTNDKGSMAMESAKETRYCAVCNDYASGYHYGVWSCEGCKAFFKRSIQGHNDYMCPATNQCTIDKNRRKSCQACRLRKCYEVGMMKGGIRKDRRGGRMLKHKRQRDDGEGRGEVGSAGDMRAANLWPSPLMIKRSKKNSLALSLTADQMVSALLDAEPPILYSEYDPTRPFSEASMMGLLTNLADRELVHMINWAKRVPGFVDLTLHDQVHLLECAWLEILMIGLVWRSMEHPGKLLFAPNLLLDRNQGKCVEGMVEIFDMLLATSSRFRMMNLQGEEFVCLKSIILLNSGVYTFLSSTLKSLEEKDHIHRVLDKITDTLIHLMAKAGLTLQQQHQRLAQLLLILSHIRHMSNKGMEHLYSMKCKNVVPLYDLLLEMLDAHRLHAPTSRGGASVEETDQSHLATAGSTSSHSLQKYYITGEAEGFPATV
# Estrogen receptor (Homo sapiens) + Estrogen receptor beta (Homo sapiens), sequence (P03372 whole entry, looked up, the tested form may be a part): as above
# Estrogen receptor (Homo sapiens) + Estrogen receptor beta (Homo sapiens), sequence (Q92731 whole entry, looked up, the tested form may be a part): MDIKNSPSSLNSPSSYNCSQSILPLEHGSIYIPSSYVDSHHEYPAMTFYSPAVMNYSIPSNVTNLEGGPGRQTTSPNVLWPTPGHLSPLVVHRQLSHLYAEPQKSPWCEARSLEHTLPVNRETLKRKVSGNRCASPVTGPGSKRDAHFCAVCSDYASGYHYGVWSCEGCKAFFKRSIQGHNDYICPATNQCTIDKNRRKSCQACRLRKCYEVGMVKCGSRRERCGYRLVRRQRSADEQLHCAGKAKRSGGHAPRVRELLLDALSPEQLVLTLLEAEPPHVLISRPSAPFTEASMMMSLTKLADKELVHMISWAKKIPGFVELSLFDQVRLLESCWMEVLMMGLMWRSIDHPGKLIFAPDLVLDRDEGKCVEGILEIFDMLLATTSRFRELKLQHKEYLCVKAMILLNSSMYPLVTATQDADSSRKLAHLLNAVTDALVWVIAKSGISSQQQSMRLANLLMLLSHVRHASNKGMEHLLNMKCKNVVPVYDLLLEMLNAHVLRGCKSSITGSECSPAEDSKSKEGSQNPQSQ
smiles,measurement,setting,value
C[C@]12C=CC(=O)C=C1CC[C@@H]1[C@@H]2C(=O)C[C@@]2(C)[C@H]1CC[C@]2(O)C(=O)CO,AC50,[1],14.8 µM (active)
same,outcome,[2],inactive
same,outcome,[3],inactive
same,outcome,[4],inactive
CCCCN(CCCC)CCCC,outcome,[1],inactive
same,outcome,[3],inactive
same,outcome,[4],inactive
same,outcome,[5],inactive
FC(F)(F)C(F)(F)C(F)(F)C(F)(F)C(F)(F)C(F)(F)CCI,outcome,[3],inactive
same,outcome,[4],inactive
NC(=O)Cn1c(=O)cc(CCN2CCN(c3nccc4sccc34)CC2)c2ccc(F)cc21,outcome,[3],inactive
same,outcome,[4],inactive
OC[C@@H](O)[C@@H](O)[C@H](O)[C@H](O)CO,outcome,[3],inactive
same,outcome,[4],inactive
Cc1oc(-c2ccccc2)nc1CCOc1cccc2c1ccn2CCC(=O)O,outcome,[2],inactive
same,outcome,[3],inactive
same,outcome,[4],inactive
same,outcome,[5],inactive
CC1(C)NC(=O)NC1=O,outcome,[3],inactive
same,outcome,[4],inactive
Nc1ccc(S(=O)(=O)c2ccc(N)cc2)cc1,outcome,[3],inactive
same,outcome,[4],inactive
C=CCc1ccc(O)c(OC)c1,AC50,[1],21 µM (active)
same,outcome,[2],inactive
same,outcome,[3],inactive
same,outcome,[4],inactive
Cc1cc(=O)[nH]c(=S)[nH]1,outcome,[3],inactive
same,outcome,[4],inactive
CC(C)(C)c1cc(O)c(C(C)(C)C)cc1O,outcome,[2],inactive
same,outcome,[3],inactive
same,outcome,[4],inactive
same,outcome,[5],inactive
same,AC50,[6],50 µM (active)
Clc1cc(Cl)c(Cl)cc1Cl,outcome,[3],inactive
same,outcome,[4],inactive
Oc1ccc2c(c1)OC[C@@H](N1CCC(O)(c3ccc(F)cc3)CC1)[C@H]2O,outcome,[2],inactive
same,outcome,[3],inactive
same,outcome,[4],inactive
same,outcome,[5],inactive
CC1(C)CC(N=C=O)CC(C)(CN=C=O)C1 (centres undefined),outcome,[3],inactive
same,outcome,[4],inactive
CCNc1cccc(C)c1,outcome,[1],inactive
same,outcome,[3],inactive
same,outcome,[4],inactive
CC(=O)C(C)=CC1C(C)=CCCC1(C)C (centres undefined),outcome,[2],inactive
same,outcome,[3],inactive
same,outcome,[4],inactive
COc1cc(S(=O)(=O)O)c(C)cc1N=Nc1c(O)ccc2cc(S(=O)(=O)O)ccc12,outcome,[3],inactive
same,outcome,[4],inactive
CC1=C(/C=C/C(C)=C/C=C/C(C)=C/CO)C(C)(C)CCC1,outcome,[2],inactive
same,outcome,[3],inactive
same,outcome,[4],inactive
same,outcome,[5],inactive
NCCO,outcome,[3],inactive
same,outcome,[4],inactive
O=c1c(O)c(-c2ccc(O)c(O)c2)oc2cc(O)cc(O)c12,outcome,[2],inactive
same,outcome,[3],inactive
same,outcome,[4],inactive
same,AC50,[5],13.4 µM (active)
C[Si]1(C)O[Si](C)(C)O[Si](C)(C)O[Si](C)(C)O1,outcome,[2],inactive
same,outcome,[3],inactive
same,outcome,[4],inactive
same,outcome,[5],inactive
CC(CO)OC(C)CO (centres undefined) (tested in a mixture with another compound),outcome,[3],inactive
same,outcome,[4],inactive
COc1ccc(C)cc1N,outcome,[3],inactive
same,outcome,[4],inactive
same,outcome,[6],inactive
CCOC(=O)C(C)(C)Oc1ccc(Cl)cc1,outcome,[3],inactive
same,outcome,[4],inactive
same,outcome,[5],inactive
COCCOC[C@H](CC1(C(=O)NC2CCC(C(=O)O)CC2)CCCC1)C(=O)Oc1ccc2c(c1)CCC2 (some centres undefined),outcome,[3],inactive
same,outcome,[4],inactive
same,outcome,[6],inactive
Cc1ccc(N(C)C)cc1,outcome,[3],inactive
same,outcome,[4],inactive
same,outcome,[6],inactive
O=C(O)CCCCC(=O)O,outcome,[3],inactive
same,outcome,[4],inactive
same,outcome,[5],inactive
CCCCCCOCCO,outcome,[3],inactive
same,outcome,[4],inactive
same,outcome,[5],inactive
NCC1(Cc2noc(=O)[nH]2)CCCCC1,outcome,[3],inactive
same,outcome,[4],inactive
same,outcome,[5],inactive
CC(=O)Oc1ccccc1C(=O)O,outcome,[3],inactive
same,outcome,[4],inactive
same,outcome,[5],inactive
same,outcome,[6],inactive
Cc1c(C(=O)O)c(O)cc2c1C(=O)c1c(O)c([C@@H]3O[C@H](CO)[C@@H](O)[C@H](O)[C@H]3O)c(O)c(O)c1C2=O,outcome,[3],inactive
same,outcome,[4],inactive
same,outcome,[5],inactive
Cc1ccc(C)c(O)c1C,outcome,[3],inactive
same,outcome,[4],inactive
same,outcome,[6],inactive
CCCCOC(=O)CCCCCCCCC(=O)OCCCC,outcome,[3],inactive
same,outcome,[4],inactive
same,outcome,[5],inactive
Cc1cccc([N+](=O)[O-])c1C,outcome,[3],inactive
same,outcome,[4],inactive
same,outcome,[5],inactive
same,outcome,[6],inactive
CN1CCCC1=O,outcome,[3],inactive
same,outcome,[5],inactive
Cc1nc(C)nc(N2C[C@@H](C)N(c3ccnc([C@@H](C)O)n3)[C@@H](C)C2)n1,outcome,[4],inactive
Cc1ccc2ncccc2c1,outcome,[3],inactive
same,outcome,[4],inactive
COCCOCCOC,outcome,[3],inactive
same,outcome,[5],inactive
same,outcome,[6],inactive
CCCCCCCCCCCCCO,outcome,[3],inactive
same,outcome,[4],inactive
same,outcome,[5],inactive
O=c1[nH]cc(F)c(=O)[nH]1,outcome,[3],inactive
same,outcome,[4],inactive
same,outcome,[5],inactive
CC(=O)OCCOCCOCCOC(C)=O,outcome,[3],inactive
same,outcome,[4],inactive
same,outcome,[5],inactive
Cc1cccc(C)c1O,outcome,[3],inactive
same,outcome,[4],inactive
same,outcome,[5],inactive
same,outcome,[6],inactive
NS(=O)(=O)c1cc2c(cc1Cl)NCNS2(=O)=O,outcome,[3],inactive
same,outcome,[4],inactive
same,outcome,[5],inactive
Cc1ccc(C)c(C)c1,outcome,[3],inactive
same,outcome,[4],inactive
same,outcome,[5],inactive
same,outcome,[6],inactive
O=C(N[C@@H](Cc1ccccc1)[C@@H](O)C(=O)N1C[C@@H](O)[C@@H](O)C1)c1cc2cc(Cl)ccc2[nH]1,outcome,[3],inactive
same,outcome,[4],inactive
same,outcome,[5],inactive
